A collection of fitness landscapes (doi:10.1016/j.celrep.2020.107928)
In all, about 81,000 sequences were measured (“one-hybrid fitness for binding NBS DNA”: median about -0.1, highest 2% from about 0.36 on). This excerpt belongs to a sample that is enriched for the highest values.

B1: Caulobacter ParB omega fusion; a variant is named by its letters at X, in order, B8GW30 (parent)
chain: MESVVVGEPGMSEGRRGLGRGLSALLGEVDAAPAQAPGEQLGGSREAPIEILQRNPDQPRRTFREEDLEDLSNSIREKGVLQPILVRPSPDTAGEYQIVAGERAWRAAQRAGLKTVPIMVRELDDLAVLEIGIIENVQRADLNVLEEALSYKVLMEKFERTQENIAQTIGKSXSHVANXMRLLXLPDEVQSYLVSGELTAXHARAIAAAADPVALAKQIIEGGLSVRETEALARKAPNLSAGKSKGGRPPRVKDTDTQALESDLSSVLGLDVSIDHRGSTGTLTITYATLEQLDDLCNRLTRGI

Variants of: B1
Assay: one-hybrid fitness for binding NBS DNA (the Noc-binding site; scaled: cognate 1, non-cognate 0); higher = stronger binding
Details: with NBS DNA site
Procedure, shortened: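 Selection: bacterial one-hybrid in E. coli USO, HIS3 reporter with the site 19 bp from the promoter, 48 hours at 37°C on M9-minus-histidine plus 0.1 mM IPTG and 5 mM 3-AT. Libraries were Caulobacter ParB with four randomised specificity codons, sequenced on Illumina before and after selection. Fitness is the rescaled log change in variant-to-wild-type read ratio, anchored to the cognate and non-cognate sites.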

Row | Variant | one-hybrid fitness for binding NBS DNA
1 | RRYN | 0.26
2 | NKTG | ≤ 0.2
3 | YEAN | ≤ 0.2
4 | WTTS | ≤ 0.2
5 | MTMK | ≤ 0.2
6 | HRPA | ≤ 0.2
7 | GPSL | ≤ 0.2
8 | CRYG | ≤ 0.2
9 | RPYS | ≤ 0.2
10 | RRPD | ≤ 0.2
11 | RRPN | ≤ 0.2
12 | RRYS | 0.661
13 | RRRS | 0.74
14 | RRRP | 0.283
15 | RRYD | ≤ 0.2
16 | RRRD | 0.202
17 | RRPS | 0.568
18 | VRHA | ≤ 0.2
19 | LNEM | ≤ 0.2
20 | ADCG | ≤ 0.2
21 | SSQM | ≤ 0.2
22 | DSAV | ≤ 0.2
23 | PELK | ≤ 0.2
24 | STQD | ≤ 0.2
25 | GVGA | ≤ 0.2

Row | Variant | one-hybrid fitness for binding NBS DNA
26 | SIFQ | ≤ 0.2
27 | KRTT | 0.583
28 | KRTN | ≤ 0.2
29 | KRTR | 0.563
30 | KPTR | ≤ 0.2
31 | KCTT | ≤ 0.2
32 | KCTR | ≤ 0.2
33 | KRTP | ≤ 0.2
34 | KRTS | 0.448
35 | NRTT | ≤ 0.2
36 | EFMG | ≤ 0.2
37 | NTNM | ≤ 0.2
38 | VSAH | ≤ 0.2
39 | AAKR | 0.205
40 | NKSI | ≤ 0.2
41 | GMFR | ≤ 0.2
42 | SFAG | ≤ 0.2
43 | TRGR | 0.389
44 | TCRR | 0.333
45 | TCNR | ≤ 0.2
46 | TRNR | 0.466
47 | TCHR | ≤ 0.2
48 | TRDR | ≤ 0.2
49 | TRYR | 0.301
50 | TRHN | ≤ 0.2

Row | Variant | one-hybrid fitness for binding NBS DNA
51 | TCGR | ≤ 0.2
52 | ARGR | ≤ 0.2
53 | TRHR | 0.409
54 | TRRR | 0.682
55 | RYPE | ≤ 0.2
56 | FLFY | ≤ 0.2
57 | CVRG | ≤ 0.2
58 | MMMT | ≤ 0.2
59 | PQRS | ≤ 0.2
60 | PARP | ≤ 0.2
61 | AWAT | ≤ 0.2
62 | NMTI | ≤ 0.2
63 | LVAP | ≤ 0.2
64 | RINS | 0.445
65 | RIWD | ≤ 0.2
66 | RIRS | 0.56
67 | RIWP | ≤ 0.2
68 | RIYS | 0.413
69 | RIIS | ≤ 0.2
70 | RIDS | ≤ 0.2
71 | RIRP | ≤ 0.2
72 | RIND | ≤ 0.2
73 | RIRD | ≤ 0.2
74 | RIWS | 0.397
75 | RIFS | 0.214

Row | Variant | one-hybrid fitness for binding NBS DNA
76 | DTYS | ≤ 0.2
77 | SANL | ≤ 0.2
78 | RGWI | ≤ 0.2
79 | YSMI | ≤ 0.2
80 | YTKY | ≤ 0.2
81 | IQNI | ≤ 0.2
82 | RIHD | ≤ 0.2
83 | RIHN | ≤ 0.2
84 | RIHS | 0.381
85 | NKNM | ≤ 0.2
86 | QYYV | ≤ 0.2
87 | QYSV | ≤ 0.2
88 | WYRV | ≤ 0.2
89 | IYVV | ≤ 0.2
90 | IYIV | ≤ 0.2
91 | QYVV | ≤ 0.2
92 | QYDV | ≤ 0.2
93 | QYKV | 0.372
94 | WYCV | 0.366
95 | QYRV | 0.392
96 | IYPV | 0.41
97 | WYVV | ≤ 0.2
98 | YGDI | ≤ 0.2
